Measurements from PubChem BioAssay (Tox21).
Results filed as inconclusive are left out. A call without a number means that no potency is given here. Activity calls are given as the source filed them. Calls come from the whole dose curve.

What follows are molecules tested against 5-hydroxytryptamine receptor 2A (Homo sapiens) (UniProt P28223) (assay: 5-hydroxytryptamine receptor 2A (HTR2A) small molecule agonists, cell-based qHTS assay (AID 1963587; note: nearly all actives have a fitted effect of over 30% in size)). Conditions: HTR2A-CHO cells, calcium flux fluorescence, agonist mode; series mostly up to 76.8 µM.
Sequence of 5-hydroxytryptamine receptor 2A (Homo sapiens) (P28223 whole entry, looked up): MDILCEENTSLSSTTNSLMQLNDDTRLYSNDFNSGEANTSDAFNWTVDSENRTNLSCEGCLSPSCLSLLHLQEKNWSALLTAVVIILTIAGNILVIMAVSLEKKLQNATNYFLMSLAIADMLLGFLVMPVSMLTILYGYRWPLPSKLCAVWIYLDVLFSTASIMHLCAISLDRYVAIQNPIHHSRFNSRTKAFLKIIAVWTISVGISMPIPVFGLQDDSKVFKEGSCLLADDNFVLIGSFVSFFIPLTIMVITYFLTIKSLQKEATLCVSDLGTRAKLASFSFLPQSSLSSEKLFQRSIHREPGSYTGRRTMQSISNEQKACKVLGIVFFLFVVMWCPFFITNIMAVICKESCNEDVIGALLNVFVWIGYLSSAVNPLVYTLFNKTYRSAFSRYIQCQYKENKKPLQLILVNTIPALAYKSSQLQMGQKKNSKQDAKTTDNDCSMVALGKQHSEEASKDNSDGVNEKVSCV
Text: National Center for Advancing Translational Sciences [NCATS]
Division of Preclinical Innovation [DPI]
U.S. Environmental Protection Agency [EPA]
National Institutes of Environmental Health Sciences [NIEHS]
National Toxicology Program [NTP]
U.S. Food and Drug Administration [FDA]
The HTR2A receptor is a subtype of the 5-HT2 receptor that belongs to the serotonin receptor family and is a G protein-coupled receptor (GPCR). The HTR2A-CHO cell line stably expressing human 5-hydroxytryptamine receptor 2A (HTR2A) can be used for screening agonists of interactions between 5-HT2 and its ligands. The HTR2A-CHO calcium flux assay is a homogeneous fluorescence-based assay for detecting the intracellular calcium level using FDSS kinetic plate reader system.
HTR2A-CHO cells were dispensed at 2000 cells/3uL/well in 1536-well black-clear bottom plates using a Multidrop Dispenser. After the assay plates were incubated at a 37 C/5% CO2 incubator for 18 h, 3 uL of Dye Loading Buffer was transferred to the assay plate by a Flying Reagent Dispenser. The assay plates were incubated at 37 C for 1h. For agonist mode, 23 nL of compounds dissolved in DMSO, positive controls or DMSO only was transferred to the assay plate by a pin tool. The fluorescence intensity in the plates was measured using FDSS 7000EX kinetic plate reader for 2 min at 1 sec intervals.
In the case of `Oc1ccc(Cl)cc1Sc1cc(Cl)ccc1O`, the Potency is reported as “inactive”. With `O=C(C(=O)c1ccccc1)c1ccccc1` the Potency was “inactive”. `CCOC(=O)CC(C)=O` was tested, and the Potency was “inactive”. `CC(C)NC(=O)c1ccccc1N` was tested, and the Potency was “inactive”. In the case of `O=C(O)/C=C/c1ccc(Cn2ccnc2)cc1`, the Potency is reported as “inactive”. `C=COCCCC` was tested, and the Potency was “inactive”. In the case of `COc1ccc(N)c(C)c1`, the Potency is reported as “inactive”. With `ClC/C=C\CCl` the Potency was “inactive”. In the case of `CCCCCC=O`, the Potency is reported as “inactive”. For `CN(CC1(C)CCCO1)S(=O)(=O)c1ccc(Cl)c(S(N)(=O)=O)c1` (stereo not given), the Potency was “inactive”. With `CCCCCCCCCOCC1CO1` (stereo not given) the Potency was “inactive”. With `O=[N+]([O-])c1ccc(/C=C/c2ccc([N+](=O)[O-])cc2S(=O)(=O)O)c(S(=O)(=O)O)c1` the Potency was “inactive”. In the case of `CC(C)c1cccc(O)c1`, the Potency is reported as “inactive”. In the case of `O=C(O)c1cc(-c2ccccc2)nc2ccccc12`, the Potency is reported as “inactive”. For `C=C1C[C@]23C[C@@]1(O)CC[C@H]2[C@@]12C=C[C@H](O)[C@@](C)(C(=O)O1)[C@H]2[C@@H]3C(=O)O`, the Potency was “inactive”. In the case of `O=Nc1ccc(NO)cc1`, the Potency is reported as “inactive”. In the case of `CC(=O)C(C)O` (stereo not given), the Potency is reported as “inactive”. For `O=C(O)C1CCC(C(=O)O)CC1` (stereo not given), the Potency was “inactive”. `CCC(C)C1N=C(C)C(C)S1` (stereo not given) was tested, and the Potency was “inactive”. `CC1CCc2nccnc21` (stereo not given) was tested, and the Potency was “inactive”. In the case of `CC(=O)CC(=O)Nc1ccccc1C`, the Potency is reported as “inactive”. In the case of `COc1ccc(Br)c(C)c1`, the Potency is reported as “inactive”. For `CC(C)CCCC(C)CCO` (stereo not given), the Potency was “inactive”. `c1ccc2c(c1)ccc1ncccc12` was tested, and the Potency was “inactive”. In the case of `COc1cc(/C=C/C(N)=O)cc(OC)c1OC`, the Potency is reported as “inactive”. In the case of `O=C(O)CCCCCCCCCCCC(=O)O`, the Potency is reported as “inactive”. `NC(=O)Nc1ccc(Cl)cc1` was tested, and the Potency was “inactive”. For `O=c1[nH]cnc2c1ncn2[C@@H]1O[C@H](CO)[C@@H](O)[C@H]1O`, the Potency was “inactive”. For `CC(C)OCCO`, the Potency was “inactive”. `CC1=CCC(O)(C(C)C)CC1` (stereo not given) was tested, and the Potency was “inactive”. With `CCO[Si](C)(C)OCC` the Potency was “inactive”. With `CC(C)C(=O)c1c(C(C)C)nn2ccccc12` the Potency was “inactive”. With `Clc1nc(Cl)c(Cl)c(Cl)c1Cl` the Potency was “inactive”. With `N#CCc1cccc(C(F)(F)F)c1` the Potency was “inactive”. `OCCN1CCNCC1` was tested, and the Potency was “inactive”. For `CC#N`, the Potency was “inactive”. In the case of `CNC(=O)c1c(I)c(NC(C)=O)c(I)c(C(=O)O)c1I`, the Potency is reported as “inactive”. With `CCC(C)(C)C1CCC(=O)CC1` the Potency was “inactive”. `CC(C#N)(CCC(=O)O)N=NC(C)(C#N)CCC(=O)O` (stereo not given) was tested, and the Potency was “inactive”. In the case of `C=C(C)C(=O)NCCCN(C)C`, the Potency is reported as “inactive”.
